Bioassay records as filed in PubChem.
Sampled rows, rich in hits. Any-hit rate of the full collection: about 2%.
Arbovirus anti: antivirals against arbovirus infection; inhibition, % at 10 µM; AID 1251; hit rate 0.37% among 200,000; arbovirus infection cell-based antiviral screen; in the data active means inhibition above about 30%
Wee1 stabilizer: human Wee1 degradation inhibition, primary screen. P30291. HeLa Luc-Wee1K328M stability, luciferase luminescence; 100% = proteasome inhibitor MG132 effect. reporter increase, % at 5 µM. hit rate 1.2% among 220,000;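 active means activation above the mean of all tested compounds plus 3 SD, set per screening run, cut at about 8.8% in these data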;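 further: cells exposed to compound for 20 h before luminescence read; 0% = DMSO alone and 100% = MG132 at 30 µM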
Target sequence (P30291 whole entry K328M): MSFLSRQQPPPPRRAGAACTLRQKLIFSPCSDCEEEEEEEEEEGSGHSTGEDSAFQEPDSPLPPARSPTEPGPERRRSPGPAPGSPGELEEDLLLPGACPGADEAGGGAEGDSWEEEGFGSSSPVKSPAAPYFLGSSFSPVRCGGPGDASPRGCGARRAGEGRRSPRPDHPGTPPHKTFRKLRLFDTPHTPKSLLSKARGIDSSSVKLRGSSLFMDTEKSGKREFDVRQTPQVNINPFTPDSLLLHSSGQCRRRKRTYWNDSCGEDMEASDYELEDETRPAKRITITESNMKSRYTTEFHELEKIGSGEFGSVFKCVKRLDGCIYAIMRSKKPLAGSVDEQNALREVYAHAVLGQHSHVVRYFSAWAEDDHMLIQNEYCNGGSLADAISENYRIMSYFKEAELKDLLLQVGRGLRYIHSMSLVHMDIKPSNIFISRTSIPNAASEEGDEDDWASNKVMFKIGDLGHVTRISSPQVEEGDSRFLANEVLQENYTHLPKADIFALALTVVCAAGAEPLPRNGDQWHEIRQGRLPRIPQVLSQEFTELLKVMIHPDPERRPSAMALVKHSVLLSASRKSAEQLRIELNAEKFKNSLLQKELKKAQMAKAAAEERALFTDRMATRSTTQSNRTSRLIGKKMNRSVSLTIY
PKD1 inh: blocks activity of human protein kinase D1. PKD1 kinase fluorescence polarization assay. inhibition, % (no concentration beside the values). hit rate 0.056% among 200,000; in the data active means inhibition above about 50%
Efa HMGR inh: blocks class II HMG-CoA reductase of Enterococcus faecalis; purified E. faecalis HMGR, NADPH absorbance 340 nm kinetic; inhibition, % at 10 µM; hit rate 0.41% among 190,000; AID 1066;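 active means inhibition above a set limit, the median over all tested compounds plus 3 SD, cut at about 9.5% in these data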;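 further: enzyme runs in reverse so mevalonate oxidation gives rising NADPH absorbance; 0% = complete reaction with DMSO and 100% = background rate lacking mevalonate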
Hsp70 activator: Hsp70 transcriptional activation, primary screen. HeLa Hsp70 promoter luciferase reporter, luminescence; scaled: vehicle 0, proteasome-inhibitor control 100%. activation, % at 10 µM. hit rate 0.04% among 200,000;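 active means activation above the mean across all tested compounds plus 3 SD, cutoff set per campaign, cut at about 5.5% in these data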;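 further: 100% = MG132 at 30 µM as the positive control and 0% = DMSO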
Wee1 stab conf: confirmation of human Wee1 degradation inhibitors. shares compounds with Wee1 stabilizer. HeLa Luc-Wee1K328M degradation, luminescence; vehicle 0%, proteasome-blocked wells 100%. activation, % at 5 µM. hit rate 4% among 1,100; in the data active means activation above about 8.9%
An asterisk follows results filed as active; nt = not tested or not shown.

SMILES	Arbovirus anti	Wee1 stabilizer	PKD1 inh	Efa HMGR inh	Hsp70 activator	Wee1 stab conf
Cc1nnc(NC(=O)c2ccc3ccccc3n2)s1	3	14*	12	-1	0	6
CN1CCN(NS(=O)(=O)c2cccs2)CC1	2	-2	-11	-5	0	nt
O=C(Nc1ccccc1)O/N=C(\c1ccccc1)c1ccccn1	-4	2	-10	-2	0	nt
CN1CCN(C(=O)c2cc3sc4ccccc4c3s2)CC1	nt	14*	nt	nt	nt	1
Cn1ccnc1SCC(=O)Nc1nc2ccccc2s1	3	14*	-9	-1	0	5
O=C(NNC(=O)C12CC3CC(CC(C3)C1)C2)[C@@H]1C[C@H]1c1ccccc1	7	20*	-2	1	0	1
Cc1ccc(-n2c(-c3nn(C)c(C)c3Cl)n[nH]c2=S)cc1	-1	-2	1	-8	1	nt
O=C1NC(=O)c2cc(NC(=O)C3CCCO3)ccc21 (configuration not stated)	7	16*	0	-1	0	2
Cc1ccc(NC(=S)N/N=C/c2cccn2Cc2ccccc2F)cc1	nt	19*	nt	nt	nt	1
COc1ccccc1CC(NC(C)=O)C(=O)NC1CCN(C(=O)c2ccc([N+](=O)[O-])cc2)CC1 (configuration not stated)	-5	2	-3	-6	0	nt
O=C(NC(=S)N(CCO)Cc1ccccc1)c1cc(Br)ccc1Cl	2	11*	-3	5	0	-1
Cc1ccsc1/C=N\NC(=O)c1cc(C(C)(C)C)[nH]n1	1	44*	1	1	0	3
Cc1ccc2nc(C3CCN(CC(=O)Nc4ccc5c(c4)OCCO5)CC3)[nH]c2c1	-16	12*	-7	-8	0	0
COc1ccc(C2C(=O)c3ccccc3C2=O)cc1	-10	-2	-13	0	0	nt
Cc1nc(NC(=O)c2ccc(Br)o2)sc1C	-8	11*	-7	-4	0	2
CCn1c(N2CCN(S(=O)(=O)c3ccc(Cl)cc3)CC2)nc2ccccc21	-2	26*	0	0	0	0
CC(C)C(=O)Nc1nnc(SCC(=O)NCc2ccc3c(c2)OCO3)s1	-2	12*	3	1	0	1
COc1ccc(C(=O)Nc2ccc(N3CCOCC3)cc2)cc1S(=O)(=O)NC1CCCC1	-5	-2	1	-4	0	nt
COc1ccc(Cc2nc3ccccc3n2C)cc1	6	-1	-5	-2	0	nt
COc1ccc(C(NC(=O)c2c(F)c(F)c(F)c(F)c2F)c2ccccc2)cc1 (configuration not stated)	0	-1	-3	-1	0	nt
CCC(C)[C@H](NC(=O)NCc1ccc(F)cc1)C(=O)O (some centres not stated)	nt	1	nt	nt	nt	nt
CCOc1cc(-c2nc(-c3ccccc3OC)no2)cc(OCC)c1OCC	3	14*	-4	1	0	0
CCOC(=O)CC(NC(=O)Cn1nnc(-c2ccccc2C)n1)c1ccc(OC)cc1 (configuration not stated)	17	12*	2	5	0	2
Cc1ccc(CN2CCSc3ccc(C(=O)NCc4ccccn4)cc32)cc1	-27	-4	4	0	0	nt
CCOC(=O)c1nnn(-c2nonc2N)c1-c1ccccc1	0	-1	2	1	0	nt
SMILES	Arbovirus anti	Wee1 stabilizer	PKD1 inh	Efa HMGR inh	Hsp70 activator	Wee1 stab conf
Cc1cccc(-n2c(=S)[nH]c3nc4c(cc3c2=O)COC(C)(C)C4)c1	nt	18*	nt	nt	nt	-1
CC1(C)Cc2c(C#N)c(NCCO)nc(-c3ccco3)c2CO1	nt	18*	nt	nt	nt	1
CC(=O)Nc1ccc2nc(-c3cccs3)[nH]c2c1	4	16*	0	-10	0	-1
Cc1cc(-n2c(C)cc(C(=S)N3CCOCC3)c2C)ccc1Br	-3	-1	1	-1	0	nt
CNC(=O)COC(=O)COc1ccc2c(C)cc(=O)oc2c1	0	-2	8	-2	0	nt
COc1ccccc1N1CCN(CC(O)COc2ccc3c(C)cc(=O)oc3c2)CC1 (configuration not stated)	7	17*	-7	-6	0	0
CCOc1ccc(C(=O)NCC(c2cccs2)N(C)C)cc1OCC (configuration not stated)	12	-2	-8	-6	-1	nt
CC(=O)C1=C(O)C(=O)N(c2nccs2)C1c1ccc(F)cc1 (configuration not stated)	6	-2	-7	-5	0	nt
CN1/C(=C\C(=O)COC(=O)CNC(=O)c2ccccc2F)C(C)(C)c2ccccc21	2	23*	-2	-5	0	-1
COc1ccc(CC(=O)O/N=C(\N)c2ccccn2)cc1	nt	16*	nt	nt	nt	4
O=[N+]([O-])c1cccc(-n2nnnc2CN2CCCC2)c1	28	1	-5	-4	0	nt
Cc1noc(C)c1COc1ccc(C(=O)Nc2cccnc2)cc1	0	2	-7	-1	0	nt
O=C(Oc1ccc(=O)n(-c2ccccc2)n1)c1cccc(Cl)c1	2	11*	-13	-3	0	3
COc1ccc(N(CC(=O)Nc2c(C)n(C)n(-c3ccccc3)c2=O)S(=O)(=O)c2ccc(F)cc2)cc1	-1	13*	4	-5	0	0
O=C(NCCO)C(F)(F)C(F)(F)C(F)(F)OC(F)(C(=O)NCCO)C(F)(F)F (configuration not stated)	18	12*	-1	-6	0	0
O=C(CSc1nnc(-c2ccncc2)n1CCc1ccccc1)N1CCCC1	nt	12*	nt	nt	nt	4
O=C(CSc1ncccn1)NCc1ccc(Cl)cc1	6	4	0	-3	0	nt
COc1cc(/C=C/C(=O)O)cc(S(=O)(=O)NCCCO)c1OC	10	-2	-14	-8	0	nt
O=C(N/N=C/C(Br)=C\c1ccccc1)c1cccs1	nt	12*	nt	nt	nt	5
Cc1cc(C)c(S(C)(=O)=O)c(N(C)N)n1	-1	4	4	-6	0	nt
Cc1noc(C(=O)Nc2cccc(O)c2)c1Cl	nt	-3	nt	nt	nt	nt
Cn1nc(C(=O)Nc2nc3ccccc3[nH]2)ccc1=O	3	3	-2	-8	0	nt
O=C(CN1CCOCC1)N/N=C/C=C/c1ccccc1	3	23*	0	0	0	0
COc1ccc(NC(=O)Nc2ccccc2SC)cc1	-4	11*	-5	0	0	2
Cc1nc2ccccn2c1-c1csc(Nc2cccc(O)c2)n1	-18	13*	-4	0	0	11*
COc1ccc(N/C(=N/c2nc(C)cc(C)n2)NC(=O)c2ccccc2)cc1	nt	3	nt	nt	nt	nt
